We go through 40 molecules from PubChem BioAssay (NCATS).

SMILES strings stand for the structures. Results filed as inconclusive are left out. Unmarked numbers belong to inactive results. The call rests on the fitted dose curve; in most records, active means well fitted inhibition curve with a large enough effect; inconclusive means small, poorly fitted or top-dose-only effect; inactive means no such curve, though single readings can be large or run the other way.

The assay deals with Rap guanine nucleotide exchange factor 3 (Homo sapiens) (UniProt O95398). The assay can be described thus: Counterscreen qHTS for antagonist of cAMP-regulated guanine nucleotide exchange factor 3 (EPAC1) (AID 1645888). Further: % of control where 0% means no effect. The following applies: Rap1B-BODIPY-GDP nucleotide exchange, fluorescence; series mostly up to 154 µM; activity change, negative = inhibition: at the top concentration. The source says: Assay Provider (PI): Xiaodong Cheng Ph.D. The University of Texas Medical Branch, […], TX MLPCN Grant: NS066510 In multi-cellular eukaryotic organisms, the effects of cAMP are transduced by two ubiquitously-expressed intracellular cAMP receptors, the classic protein kinase A/cAMP-dependent protein kinase (PKA/cAPK) and the more recently discovered exchange protein directly activated by cAMP/cAMP-regulated guanine nucleotide exchange factor (EPAC/cAMP-GEF). Both PKA and EPAC are ubiquitously expressed in all tissues, and an increase in intracellular cAMP levels will lead to the activation of both PKA and EPAC. Therefore, careful dissections of the individual role and relative contribution of EPAC and PKA within the overall cAMP signaling in various model systems are critical for further elucidating the mechanism of cAMP signaling. To date no EPAC-specific antagonists and agonist, as well as isoform-specific agonists have been reported, and developing EPAC-specific pharmacological probes to determine the physiological functions that EPAC play in the overall cAMP-mediated signaling remains a major challenge within the research field. Furthermore, identified regulators of EPAC may lead to new mechanism-based therapeutic strategies specifically targeting the EPAC / cAMP-signaling components as EPAC has been implicated to play important roles in major human pathological conditions such as diabetes, heart disease, and cancer. This qHTS will be used to screen the Molecular Libraries Small Molecule Repository (MLSMR) as a concentration-titration series using the NCGC unique quantitative screening (qHTS) platform to find activators for EPAC1. In addition, this assay will also be used as a counterscreen for the EPAC2 qHTS. This fluorescent based assay is developed and validated for EPAC1 that measures exchange using EPAC effector Rap1 complex with BODIPY-GDP, a GDP analog with a tethered fluorophores. Activators are identified by monitoring the change in fluorescence signal as the exchanged free BODIPY-GDP has a reduced fluorescence compared to Rap1-bound BODIPY-GDP. Increase in signal (activation) is the desired outcome for the EPAC1 agonist while no activity in this assay is desired for the EPAC2 agonist counterscreen. Reference: [1] de Rooij, J., Zwartkruis, F. J., Verheijen, M. H., Cool, R. H., Nijman, S. M., Wittinghofer, A., and Bos, J.L. (1998) Nature 396, 474-477. Kawasaki, H., Springett, G. M., Mochizuki, N., Toki, S., Nakaya, M., Matsuda, M., Housman, D. E., and Graybiel, A. M. (1998) Science 282, 2275-2279.
Sequence of Rap guanine nucleotide exchange factor 3 (Homo sapiens) (O95398 whole entry, looked up): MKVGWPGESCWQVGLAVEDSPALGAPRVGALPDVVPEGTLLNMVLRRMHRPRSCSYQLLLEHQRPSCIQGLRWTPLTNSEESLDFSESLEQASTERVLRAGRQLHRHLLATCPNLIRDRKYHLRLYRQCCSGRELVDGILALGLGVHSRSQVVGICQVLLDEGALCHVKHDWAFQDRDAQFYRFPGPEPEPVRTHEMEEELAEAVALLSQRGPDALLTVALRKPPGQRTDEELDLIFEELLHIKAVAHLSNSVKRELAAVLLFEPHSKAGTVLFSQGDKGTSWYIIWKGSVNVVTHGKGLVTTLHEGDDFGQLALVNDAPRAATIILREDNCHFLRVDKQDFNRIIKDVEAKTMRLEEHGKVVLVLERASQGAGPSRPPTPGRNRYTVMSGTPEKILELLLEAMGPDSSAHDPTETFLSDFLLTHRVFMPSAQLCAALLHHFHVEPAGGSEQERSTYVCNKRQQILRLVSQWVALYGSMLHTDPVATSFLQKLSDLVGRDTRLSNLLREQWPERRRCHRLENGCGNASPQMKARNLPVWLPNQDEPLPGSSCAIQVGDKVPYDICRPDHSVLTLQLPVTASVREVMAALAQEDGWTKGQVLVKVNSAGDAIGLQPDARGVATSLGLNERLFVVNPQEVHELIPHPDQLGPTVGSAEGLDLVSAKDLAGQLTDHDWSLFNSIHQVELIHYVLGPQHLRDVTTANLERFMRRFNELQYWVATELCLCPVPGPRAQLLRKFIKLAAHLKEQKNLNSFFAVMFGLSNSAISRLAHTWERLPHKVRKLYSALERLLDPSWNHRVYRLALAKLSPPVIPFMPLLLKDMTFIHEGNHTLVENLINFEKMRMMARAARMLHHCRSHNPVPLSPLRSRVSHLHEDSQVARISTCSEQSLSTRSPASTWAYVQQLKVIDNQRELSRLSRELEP
EPAC1 Counterscreen PROTOCOL TABLE SEQUENCE No. (e.g., 1, 2, 3, etc.); […] (e.g., Cells, Incubation, Reagent, etc.); VALUE and DESCRIPTION. 1. Reagent. 3 uL. [1x] 250 nM Rap1B-BODIPY-GDP, and 50 uM GDP. 2a. Compound. 23 nL. Control 6,572 uM cAMP (working concentration). 2b, 2c. Compound. 23 nL. Control activator and inhibitor; 234 - 30,000 uM cAMP and 16.4 - 10,000 uM. 2d. Compound. 46 nL. MLSMR follow-up library; 0.64 - 10,000 uM. 3. Time. 15 sec, 1000rpm. Centrifuge. 4. Time. 5 min. Incubation at room temperature. 5. Detector. Fluorescence. (Read 1), Ex/Em = 480 nm / 540 nm. 6. Time. 30 min. Incubation at room temperature. 7. Detector. Fluorescence. (Read 2), Ex/Em = 480 nm/ 540 nm. 8. Reagent. 1uL. Dispense either [4x] 10 uM cAMP or buffer. 9. Time. 15 sec, 1000 rpm. Centrifuge. 10. Time. 5 min. Incubation at room temperature. 11. Detector. Fluorescence. (Read 3), Ex/Em = 480 nm / 540 nm. 12. Time. 30 min. Incubation at room temperature. 13. Detector. Fluorescence. (Read 4), Ex/Em = 480 nm / 540 nm. NOTES (numbers refer to Sequence numbers above; values are from representative experiments) 1. Medium-binding black solid-bottom Greiner plates (789176-F). Dispense 3 uL of [1x] 250 nM Rap1B-BODIPY-GDP, and 50 uM GDP into columns 1 to 48. 2a. Control compound cAMP (6,572 uM, column 3, rows 1 to 32) single pin-transferred for a [final] of 50 uM. 2b. […]
For `O=C(CSc1nc2c([nH]c3ccccc32)c(=O)n1-c1ccccc1F)Nc1cccc(Cl)c1`, the “activity change, negative = inhibition” value is -23.5%.

For `COc1ccc(N2CCN(C(=O)COC(=O)c3ccc(C)o3)CC2)cc1`, the activity change, negative = inhibition is -20% [at 30.8 µM].

`CCO/C(C)=N/Oc1cc(OC)cc(OC)c1`: the “activity change, negative = inhibition” value is -11.7%. In the case of `O=C(CCCCCl)Nc1c2c(nc3ccccc13)CCC2`, the activity change, negative = inhibition was -8.13% [at 30.8 µM]. With `O=C(NCCCn1ccnc1)c1cc(-c2cccnc2)nc2ccc(Br)cc12` the figure was -4.35%; with `Cc1cc(OCCCSc2nc(-c3ccc(C(C)(C)C)cc3)nc3cc(=O)[nH]n23)ccc1Cl`, 24.1%. Turning to `COc1ccc(NC(=O)c2c[nH]n3c(=O)cc(C4CCN(C(=O)OC(C)(C)C)CC4)nc23)cc1Cl`, the “activity change, negative = inhibition” value was 9.4%. With `COc1ccc2nc(N3CCN(C(=O)C4CC4)CC3)sc2c1`, the “activity change, negative = inhibition” value was 31.7%. `COc1cc2c(C#N)c(N3CCCC3)nc(N)c2c(N)n1`: the “activity change, negative = inhibition” value was 24.2%. Turning to `Cc1[nH][nH]c(=O)c1C(c1c(C)[nH][nH]c1=O)c1cn(Cc2ccccc2Cl)c2ccccc12`, the “activity change, negative = inhibition” value was 4.58%. Turning to `Cc1cc(N=Nc2ccccc2C(=O)O)c(C)c(C)c1O`, the activity change, negative = inhibition was -28.9% [at 30.8 µM]. With `Cc1cnc(C(=O)N(c2ccc(N3CCOCC3)cc2)C2C(=O)Nc3ccccc3N=C2c2ccc(F)cc2)cn1` (stereo not given) the figure was -24.1%.

As to `O=CN(CCN(C=O)CN1CCCCC1)CN1CCCCC1`, the “activity change, negative = inhibition” value is 25.9%. As to `COc1ccc(Br)cc1CN(C)C(=O)c1ccccc1OCc1c(C)noc1C`, the “activity change, negative = inhibition” value is -9.96%. As for `CC(=O)C1=C(c2ccc(C)cc2)N(C(C)=O)n2c(nnc2C2CCCCC2)S1`, the “activity change, negative = inhibition” value was 3.04%. For `COCOCCn1cc(CN2CCS(=O)(=O)N(Cc3ccc(-c4ccc(C)cc4)cc3)C(CC(C)C)C2=O)nn1` (stereo not given), the activity change, negative = inhibition is 15.6% [at 30.8 µM]. For the molecule `OC1(c2ccccc2)CC(c2ccccc2)c2ccccc2O1` (stereo not given), the activity change, negative = inhibition is -2.96% [at 30.8 µM]. For `Cc1ccc(S(=O)(=O)/N=C2\SC(CC(=O)Nc3ccc(F)cc3)C(=O)N2c2ccccc2)cc1` (stereo not given), the activity change, negative = inhibition was -39.2% [at 30.8 µM]. For `COc1cccc(/C(=N/O)C2CC2c2ccc(Cl)cc2)c1` (stereo not given), the activity change, negative = inhibition was -11.7% [at 30.8 µM]. Regarding `CC1(C(=O)NS(=O)(=O)c2ccc(C#N)cc2)CCN1C(=O)C1(c2ccccc2)CCCC1` (stereo not given), the “activity change, negative = inhibition” value is -8.43%. In the case of `O=C(Nc1ccc(F)cc1F)C1CCN(c2ncccn2)CC1`, the “activity change, negative = inhibition” value is -6.94%.

For the molecule `CC1C/C(=C/c2cccn2C)C(=O)/C(=C/c2cccn2C)C1` (stereo not given), the “activity change, negative = inhibition” value is 187%. For `CC(C)OP(=O)(c1ccc(N(C)C)cc1)C(Nc1ccccc1)c1ccccc1` (stereo not given), the “activity change, negative = inhibition” value was -22.2%. As for `C/C(=C\C(=O)c1ccccc1)Nc1ccc(O)cc1`, the activity change, negative = inhibition was -14.8% [at 30.8 µM]. For the molecule `COc1cccc(NC(=O)c2csc3c2CCCC3)c1`, the activity change, negative = inhibition was -28.5% [at 30.8 µM]. Next, `Cc1cccc(C)c1Nc1c(-c2ccccc2F)nc2cccc(C)n12`: 6.62%; `CCOC(=O)c1c(CC(C)C)csc1N`: -9.68%; `O=C(N/N=C/C=C\c1ccco1)c1ccccn1`: -2.62%. Consider `Cn1nc(-c2ccccn2)nc2c(=O)n(C)c(=O)nc1-2`, for which the “activity change, negative = inhibition” value was 6.22%. Next, `COc1cc(OC)nc(Oc2cccc(Cl)c2C)n1`: 9.01%; `O=S(=O)(NCc1ccccc1)c1ccc(S(=O)(=O)N(Cc2cccs2)CC2CCCO2)cc1` (stereo not given): -5.18%. As for `O=C1N=c2ccccc2=C1c1sc(Nc2ccc(O)cc2)nc1O`, the “activity change, negative = inhibition” value is -29.5%. As for `CN(c1ccc(C(=O)NCc2ccc3c(c2)OCO3)cc1)S(=O)(=O)c1ccccc1`, the “activity change, negative = inhibition” value was 2.41%. In the case of `CCOC(=O)N1CCN(S(=O)(=O)c2cc(-c3nn4c(C)nnc4c4ccccc34)ccc2C)CC1`, the “activity change, negative = inhibition” value was 6.04%. For `N#C/C(=C/c1ccc(N2CCOCC2)o1)c1nc2ccccc2[nH]1`, the “activity change, negative = inhibition” value is 168%. `CC1(C)CC(=O)c2sc(N3CCCCC3)nc2C1`: the “activity change, negative = inhibition” value is 7.55%. `Cc1cc(C)c(OCC(=O)Nc2ccccc2N2CCCCC2)c(C)c1`: the “activity change, negative = inhibition” value is 6.76%. As for `CCCCC1=CC2=CC(=O)C(C)(OC(=O)C3CCCC3)C(=O)C2=CO1` (stereo not given), the activity change, negative = inhibition is -20.6% [at 30.8 µM]. On to `O=C(O)c1[nH]c2ccccc2c1C(c1cc(Cl)cc([N+](=O)[O-])c1O)c1c(C(=O)O)[nH]c2ccccc12`, for which the “activity change, negative = inhibition” value was 6.67%. Regarding `COc1ccc(C(=O)c2ccccc2)c2c(O)ccc(C(=O)c3ccccc3)c12`, the “activity change, negative = inhibition” value was 10.8%.
